# Screening results (PubChem)
# The list is not random: actives were taken first. Their share in the collection is about 1.2%.
# PriA SSB inh: blocks PriA binding to SSB C-terminal tail. AlphaScreen SSBct-PriA binding, biotinylated peptide. inhibition, % at 33 µM. 430,000 tested, 0.6% active. AID 1272365; in the data active = inhibition mostly above about 37%, no sharp cut-off; inactive = mostly below about 20%;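 also: plate controls were negative control peptide for no effect and reference peptide for full effect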
# FadD28 binding: M. tuberculosis FadD28 bisubstrate binding inhibition | FadD28 bisubstrate probe binding, fluorescence polarization | inhibition, % at 12.5 µM | 360,000 tested, 0.22% active; in the data active = inhibition above about 8.5%, passing the limit was not always enough
# PrPC TRFRET: reduces human prion protein on the cell surface; inhibition, % at 13.8 µM; cell surface PrPC, TR-FRET read-out; P04156; 370,000 tested, 0.43% active; in the data active = inhibition above about 24%; also: 0% = median of the test wells and 100% = reference compound wells
# Rv3671c protease: inhibits the M. tuberculosis serine protease Rv3671c. 320,000 tested, 0.048% active. P9WHR9. inhibition, % at 5.96 µM; in the data active = inhibition above about 38%;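 also: extracellular domain of Rv3671c used as enzyme; 0% = enzyme with DMSO and 100% = no enzyme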
# PrP UTR inh: inhibition of PrP 5' UTR reporter expression | cell-based PrP 5' UTR mRNA reporter, plate reader | inhibition, % (test concentration not listed) | 340,000 tested, 0.35% active; in the data active = inhibition above about 52%; also: 0 = median of the neutral control wells
# Mtb UGM inh: blocks M. tuberculosis UGM enzyme; P9WIQ1; purified UGM, fluorescence polarization probe displacement; inhibition, % at 10 µM; 320,000 tested, 0.06% active; AID 504406; in the data active = inhibition above about 10%, passing the limit was not always enough
# Target sequence (P9WIQ1 whole entry, looked up): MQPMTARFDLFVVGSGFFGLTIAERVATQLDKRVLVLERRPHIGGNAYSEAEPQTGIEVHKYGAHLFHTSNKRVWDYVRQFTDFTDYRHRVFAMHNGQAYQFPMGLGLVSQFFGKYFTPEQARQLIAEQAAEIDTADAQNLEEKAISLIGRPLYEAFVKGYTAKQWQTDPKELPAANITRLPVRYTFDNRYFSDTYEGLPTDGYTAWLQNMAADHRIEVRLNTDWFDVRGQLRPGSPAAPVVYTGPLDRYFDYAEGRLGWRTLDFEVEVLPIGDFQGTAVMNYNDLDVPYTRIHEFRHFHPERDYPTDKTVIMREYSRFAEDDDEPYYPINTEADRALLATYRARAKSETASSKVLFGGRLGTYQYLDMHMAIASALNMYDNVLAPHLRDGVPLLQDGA
# * = called active by the depositor; . = no result shown; ! = not confirmed by another sample.
SMILES,PriA SSB inh,FadD28 binding,PrPC TRFRET,Rv3671c protease,PrP UTR inh,Mtb UGM inh
Cc1ccc(Cc2c(-c3ccccc3)nc3c(C)cc(Br)cn23)cc1,.,.,-6.4,.,.,.
O=C(O)c1cccc2cccc(-c3c4ccc(=O)c(O)c-4oc4c(O)c(O)ccc34)c12,6.3,43.7*,-0.9,.,37.9,.
CCOc1ccccc1C1C(C#N)=C(N)Oc2c1oc(CO)cc2=O (centres undefined),-8.0,.,.,.,.,.
CCN1CCCc2cc(CCNC(=O)c3ccc4c(c3)OCO4)ccc21,65.0*,.,.,.,.,.
COc1ccc(OC)c(COC[C@@H](O)CN2CCN(c3cc(Cl)ccc3C)CC2)c1,21.0,.,.,.,.,.
CCN(CC)C(=O)c1sc2nc(Cc3ccccc3)[nH]c(=O)c2c1C,-11.7,-2.0,8.5,-13.5,-13.3,0.7
COc1cccc(N2C[C@@H](C(=O)Nc3c(C(=O)Nc4ccc5c(c4)OCCO5)oc4ccccc34)CC2=O)c1,69.0*,.,.,.,.,.
CC(Oc1ccc(C#N)cc1)C(=O)Nc1nc(-c2ccccn2)cs1 (centres undefined),109.0*,.,.,.,.,.
COc1ccc(NC(=O)c2ccc3c(c2)OCO3)cc1,-12.2,-2.9,0.1,-4.9,-28.4,-1.3
Cc1cccc(NC(=O)Cn2c(=O)oc3ccccc32)n1,-8.6,19.7*,2.5,-6.1,-8.9,-2.2
CC(C)CNS(=O)(=O)c1ccc2nc(NC(=O)c3ccccn3)sc2c1,96.0*,.,.,.,.,.
COc1ccc(C2=Nn3c(nnc3-c3ccccc3C(F)(F)F)SC2)cc1OC1CCOC1 (centres undefined),-16.2,-16.1,5.0,-3.5,15.2,5.9
O=C(N/N=C/c1c(O)n(Cc2ccccc2)c(=O)[nH]c1=O)c1ccccc1O,.,4.2,7.3,-29.7,-28.1,0.8
Cc1ccc2nc(SCCC#N)nc(C)c2c1,-12.9,-0.5,1.6,-4.5,-6.0,-0.5
CN(Cc1ccccc1)c1oc(COc2ccccc2F)nc1C#N,51.1*,-5.2,-2.5,-7.0,-32.3,2.4
Cc1cccc(C(=O)NNC(=O)C23CC4CC(CC(C4)C2)C3)c1O,0.3,.,6.4,7.7,-8.8,1.0
COc1ccc(NC(=O)C(=O)NCC(C)(O)c2ccc(-c3ccccc3)cc2)cc1Cl (centres undefined),1.0,.,.,.,.,.
COC(=O)C(=NNc1ccc(Cl)cc1)Sc1nnc(-c2ccc(OC)cc2)n1C,116.4*,.,.,.,.,.
COc1ccccc1NC(=O)c1sc2nc(Cc3ccccc3)cc(C(F)(F)F)c2c1N,-24.9,1.2,.,-2.1,-19.0,30.2*
CC1Cc2ccccc2N1C(=O)Cn1c(=O)oc2cc(S(=O)(=O)NC3CCCC3)ccc21 (centres undefined),-2.1,0.8,8.3,-8.7,-4.0,1.6
Cn1cccc(C(=O)Nc2ccc(CN3CCN(c4ccccn4)CC3)cc2)c1=O,17.0,.,.,.,.,.
COC(=O)C(=CNc1cccc2ccccc12)[N+](=O)[O-],54.6*,.,.,.,.,.
O=C(O)CCn1cncn1,-12.0,.,.,.,.,.
COc1cccc2sc(N(CCCN(C)C)C(=O)/C=C/c3ccccc3)nc12,-18.0,.,.,.,.,.
CS(=O)(=O)N(CCCCn1c2ccccc2c2ccccc21)Cc1ccco1,-71.0,.,.,.,.,.
SMILES,PriA SSB inh,FadD28 binding,PrPC TRFRET,Rv3671c protease,PrP UTR inh,Mtb UGM inh
O=C(O)C1Nc2ccc(Br)cc2C2C=CCC12 (centres undefined),3.5,27.3*,.,16.0,43.1,5.1
O=[N+]([O-])c1ccc(C=NNc2ccc3ccccc3c2)o1,55.3*,.,.,.,.,.
Cn1cccc1[C@@H](O)CNC(=O)c1cc(-c2ccccc2)on1,-1.0,.,.,.,.,.
O=C(N/N=C\c1cc(Br)ccc1O)c1cc(C23CC4CC(CC(C4)C2)C3)[nH]n1,-5.0,.,.,.,.,.
COc1ccc(C)c2sc(N(CCCN(C)C)C(=O)c3ccc(S(=O)(=O)N4CCc5ccccc5C4)cc3)nc12,47.0*!,-3.3,-20.8,5.1,-18.6,1.8
COc1ccc(C(NC(C)=O)c2cc(Cl)c3cccnc3c2O)cc1 (centres undefined),42.6,0.6,28.4*,11.4,-3.4,-0.8
Cc1ccc(S(=O)(=O)NC2CCCC2)cc1C,-17.1,-4.3,-1.9,0.8,-40.4,-1.5
O=C(NCCn1ccc(-c2cccs2)n1)c1ccc(OC(F)(F)F)cc1,-4.0,.,.,.,.,.
O=C(Nc1nc(-c2ccccn2)cs1)C1(n2cnnn2)CCCCC1,158.5*,.,.,.,.,.
COc1ccc(C(=O)Nc2cc(C)on2)c(OC)c1,-7.6,-1.4,-0.6,6.9,-49.6,-0.8
CCOC(=O)c1cc(-c2ccc(N)cc2)sc1N,49.7*,-4.8,-2.1,6.2,-77.7,-0.7
COc1ccc(OC)c(/C=C2\Oc3cc(OCC(=O)N4CCC[C@H]4C(=O)O)ccc3C2=O)c1,6.1,-0.4,.,1.8,-70.7,12.4*
O=C(c1ccccc1Cc1ccccc1)N1CCN(S(=O)(=O)c2ccccc2)CC1,-8.6,0.3,2.6,5.4,-6.0,-0.5
C=CCn1c(=O)[nH]c2nc3cc(N=CN(C)C)c(C)cc3nc2c1=O,-3.5,2.1,-37.8,-13.0,-18.6,6.9
CCCc1cc(=O)n(CC(=O)NCC2CCCO2)cn1 (centres undefined),-4.0,.,.,.,.,.
COC(=O)c1ccc(C(=O)NC2CCN(c3nccs3)CC2)cc1,-12.0,.,.,.,.,.
CC(=NNc1nc2ccccc2[nH]1)c1ccc2c(c1)OCO2,33.8,.,.,.,.,.
Brc1cccc(-c2nc3ccccc3n2CCCOc2ccccc2)c1,1.0,.,.,.,.,.
COc1ccccc1CCNC(=O)CSc1ccc(-c2ccc3c(c2)OCO3)nn1,67.0*,.,.,.,.,.
CC(=O)COc1ccc2c(-c3ccccc3)cc(=O)oc2c1C,-7.0,-1.2,-8.5,-3.3,0.5,1.0
CCOCCCn1c(=NC(=O)c2cccs2)c(C#N)cc2c(=O)n3ccccc3nc21,-14.8,-2.6,-25.6,2.1,-18.5,15.9*
O=C(NC(Nc1cccc(C(F)(F)F)c1)C(Cl)(Cl)Cl)c1cccc(Cl)c1 (centres undefined),-13.0,.,.,.,.,.
COc1ccccc1NC(=O)c1sc(=S)n(-c2cc(C)ccc2C)c1N,48.0*,.,.,.,.,.
O=C(c1ccc2nc[nH]c2c1)N1CC(c2nc(-c3cccs3)no2)C1,-5.0,.,.,.,.,.
O=C(O)c1cc(O)c2c(c1)C(=O)c1cc(O)cc(O)c1C2=O,-16.2,13.4*,-27.6,10.9,-13.3,2.7
SMILES,PriA SSB inh,FadD28 binding,PrPC TRFRET,Rv3671c protease,PrP UTR inh,Mtb UGM inh
CCc1cccc(C)c1NC(=S)NCc1ccc2c(c1)cc(C)n2C,52.9*,-3.2,10.1,7.4,-26.7,-3.3
CCCNC(=O)c1ccc2nc(N)sc2c1,87.3*,.,.,.,.,.
Cc1cc(NC(=O)Cn2c(=O)n(Cc3ccccc3)c(=O)c3nccnc32)ccc1Br,1.0,.,.,.,.,.
COc1cccc(C(=O)N2CCN(c3ccc(-c4ccccn4)nn3)CC2)c1OC,94.0*,.,.,.,.,.
COc1ccccc1/C=C/CN1CCC(n2nccc2NC(=O)CCc2ccccc2)CC1,101.5*,-6.3,-0.6,-7.2,-17.5,1.0
Cc1cccc(-n2cnc(C(=O)NNC(=S)Nc3ccc(Cl)cc3)c2)n1,80.0*,0.8,6.9,3.0,-14.6,0.0
CCCN1CCCc2cc(CCNS(=O)(=O)c3ccc(F)cc3C)ccc21,51.0*,.,.,.,.,.
C=C(C)C(=O)Nc1cccc(C2=NOC3(C2)C[C@@H](C(N)=O)N(C(=O)c2ccc(OC)cc2)C3)c1 (some centres undefined),47.8*,-0.7,.,4.5,-22.0,2.3
O=C(CSc1nnc(-c2ccccn2)n1Cc1ccco1)c1ccc(Cl)cc1,89.9*,-5.0,0.2,-7.7,-23.6,0.6
